PubChem BioAssay AID1159580 (chemical genetic matrix, 2015)
About 2,000 (36%) of roughly 5,500 compounds were called active. Another 18% or so got no clear call; they are omitted. No stated cut-off is given here; in the data, active means normalized growth mostly below about 0.91 (no sharp cut-off); inconclusive means no clear call, values can overlap the other calls; inactive means mostly above about 0.92. The list shows a part of the results.

Assay: chemical genetic growth profiling, strain panel (AID 1159580);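 further: tested at 20 µM; growth read once vehicle control cultures reached saturation at 30 °C; 1 = growth at the plate median or of vehicle wells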
Settings: growth OD

Measured: normalized growth

COc1cc2c(cc1OC)C(=O)OC2
inactive: S. cerevisiae deletion strains, locus YJR075W, strain HOC1, stronger effect = lower value 1.01 | S. cerevisiae deletion strains, locus YKL009W, strain mrt4, stronger effect = lower value 1.05 | S. cerevisiae deletion strains, locus YKL068W, stronger effect = lower value 1 | S. cerevisiae deletion strains, locus YKL085W, strain MDH1 (second series), stronger effect = lower value 1.01 | S. cerevisiae deletion strains, locus YKL085W, strain MDH1, stronger effect = lower value 1.01 | S. cerevisiae deletion strains, locus YKL160W, strain elf1, stronger effect = lower value 0.994 | S. cerevisiae deletion strains, locus YKL190W, strain CNB1, stronger effect = lower value 1 | S. cerevisiae deletion strains, locus YKR001C, strain vps1, stronger effect = lower value 1.01 | S. cerevisiae deletion strains, locus YKR026C, strain gcn3, stronger effect = lower value 0.992 | S. cerevisiae deletion strains, locus YKR091W, strain srl3, stronger effect = lower value 0.996 | S. cerevisiae deletion strains, locus YLL001W, strain dnm1, stronger effect = lower value 0.996 | S. cerevisiae deletion strains, locus YLL026W, stronger effect = lower value 0.991 | S. cerevisiae deletion strains, locus YLL041C, strain sdh2, stronger effect = lower value 1 | S. cerevisiae deletion strains, locus YLR027C, strain aat2, stronger effect = lower value 1 | S. cerevisiae deletion strains, locus YLR039C, strain RIC1, stronger effect = lower value 1.02 | S. cerevisiae deletion strains, locus YLR058C, strain SHM2, stronger effect = lower value 1.01 | S. cerevisiae deletion strains, locus YLR102C, strain apc9, stronger effect = lower value 1 | S. cerevisiae deletion strains, locus YLR113W, strain HOG1, stronger effect = lower value 0.971 | S. cerevisiae deletion strains, locus YLR221C, strain rsa3, stronger effect = lower value 1.01 | S. cerevisiae deletion strains, locus YLR258W, strain gsy2, stronger effect = lower value 0.992 | S. cerevisiae deletion strains, locus YLR262C, strain YPT6 (second series), stronger effect = lower value 1.02 | S. cerevisiae deletion strains, locus YLR262C, strain YPT6, stronger effect = lower value 1.02 | S. cerevisiae deletion strains, locus YLR268W, strain sec22, stronger effect = lower value 0.979 | S. cerevisiae deletion strains, locus YLR320W, strain mms22, stronger effect = lower value 0.995 | S. cerevisiae deletion strains, locus YLR330W, strain CHS5, stronger effect = lower value 1.01 | S. cerevisiae deletion strains, locus YLR342W, strain FKS1 (second series), stronger effect = lower value 1.07 | S. cerevisiae deletion strains, locus YLR342W, strain FKS1, stronger effect = lower value 0.999 | S. cerevisiae deletion strains, locus YLR357W, strain rsc2, stronger effect = lower value 0.96 | S. cerevisiae deletion strains, locus YLR370C, strain arc18, stronger effect = lower value 0.997 | S. cerevisiae deletion strains, locus YLR371W, strain rom2, stronger effect = lower value 1.01 | S. cerevisiae deletion strains, locus YLR384C, strain iki3, stronger effect = lower value 0.988 | S. cerevisiae deletion strains, locus YLR418C, strain cdc73, stronger effect = lower value 0.925 | S. cerevisiae deletion strains, locus YML016C, strain PPZ1, stronger effect = lower value 1 | S. cerevisiae deletion strains, locus YML032C, strain rad52, stronger effect = lower value 1.01 | S. cerevisiae deletion strains, locus YML120C, strain ndi1, stronger effect = lower value 1.01 | S. cerevisiae deletion strains, locus YML124C, strain tub3, stronger effect = lower value 0.994 | S. cerevisiae deletion strains, locus YMR058W, strain fet3, stronger effect = lower value 0.999 | S. cerevisiae deletion strains, locus YMR078C, strain ctf18, stronger effect = lower value 1 | S. cerevisiae deletion strains, locus YMR125W, strain sto1, stronger effect = lower value 0.984 | S. cerevisiae deletion strains, locus YMR129W, stronger effect = lower value 0.992 | S. cerevisiae deletion strains, locus YMR205C, strain PFK2, stronger effect = lower value 1.01 | S. cerevisiae deletion strains, locus YMR223W, strain ubp8, stronger effect = lower value 1.02 | S. cerevisiae deletion strains, locus YMR231W, strain pep5, stronger effect = lower value 0.99 | S. cerevisiae deletion strains, locus YMR263W, strain SAP30, stronger effect = lower value 0.994 | S. cerevisiae deletion strains, locus YMR307W, strain GAS1, stronger effect = lower value 1.09 | S. cerevisiae deletion strains, locus YNL067W, strain RPL9B, stronger effect = lower value 0.997 | S. cerevisiae deletion strains, locus YNL071W, strain lat1, stronger effect = lower value 0.995 | S. cerevisiae deletion strains, locus YNL128W, strain TEP1, stronger effect = lower value 0.99 | S. cerevisiae deletion strains, locus YNL153C, strain GIM3, stronger effect = lower value 0.978 | S. cerevisiae deletion strains, locus YNL183C, strain NPR1, stronger effect = lower value 0.987 | S. cerevisiae deletion strains, locus YNL209W, strain ssb2, stronger effect = lower value 0.979 | S. cerevisiae deletion strains, locus YNL233W, strain BNI4, stronger effect = lower value 0.992 | S. cerevisiae deletion strains, locus YNL248C, strain rpa49, stronger effect = lower value 0.978 | S. cerevisiae deletion strains, locus YNL250W, strain rad50, stronger effect = lower value 0.995 | S. cerevisiae deletion strains, locus YNL271C, strain bni1, stronger effect = lower value 1 | S. cerevisiae deletion strains, locus YNL298W, strain CLA4, stronger effect = lower value 1.02 | S. cerevisiae deletion strains, locus YNL307C, strain MCK1, stronger effect = lower value 1.02 | S. cerevisiae deletion strains, locus YNL322C, strain KRE1 (second series), stronger effect = lower value 0.996 | S. cerevisiae deletion strains, locus YNL322C, strain KRE1, stronger effect = lower value 1.01 | S. cerevisiae deletion strains, locus YNR049C, strain mso1, stronger effect = lower value 1 | S. cerevisiae deletion strains, locus YNR052C, strain pop2, stronger effect = lower value 1.01 | S. cerevisiae deletion strains, locus YOL006C, strain TOP1, stronger effect = lower value 0.996 | S. cerevisiae deletion strains, locus YOL012C, strain htz1 0.744 | S. cerevisiae deletion strains, locus YOL147C, strain pex11, stronger effect = lower value 1 | S. cerevisiae deletion strains, locus YOR001W, strain rrp6, stronger effect = lower value 0.993 | S. cerevisiae deletion strains, locus YOR061W, strain CKA2, stronger effect = lower value 1 | S. cerevisiae deletion strains, locus YOR069W, strain VPS5, stronger effect = lower value 1.01 | S. cerevisiae deletion strains, locus YOR070C, strain gyp1, stronger effect = lower value 0.984 | S. cerevisiae deletion strains, locus YOR080W, strain dia2, stronger effect = lower value 1.01 | S. cerevisiae deletion strains, locus YOR083W, strain WHI5, stronger effect = lower value 0.996 | S. cerevisiae deletion strains, locus YOR106W, strain vam3, stronger effect = lower value 0.99 | S. cerevisiae deletion strains, locus YOR136W, strain idh2, stronger effect = lower value 1 | S. cerevisiae deletion strains, locus YOR144C, strain elg1, stronger effect = lower value 1 | S. cerevisiae deletion strains, locus YOR184W, strain ser1, stronger effect = lower value 1.04 | S. cerevisiae deletion strains, locus YOR231W, strain MKK1, stronger effect = lower value 0.991 | S. cerevisiae deletion strains, locus YOR265W, strain rbl2, stronger effect = lower value 1.01 | S. cerevisiae deletion strains, locus YOR270C, strain vph1, stronger effect = lower value 0.971 | S. cerevisiae deletion strains, locus YOR290C, strain snf2, stronger effect = lower value 1.01 | S. cerevisiae deletion strains, locus YOR316C, strain cot1, stronger effect = lower value 1.01 | S. cerevisiae deletion strains, locus YPL051W, strain arl3, stronger effect = lower value 0.994 | S. cerevisiae deletion strains, locus YPL055C, strain LGE1, stronger effect = lower value 0.973 | S. cerevisiae deletion strains, locus YPL078C, strain atp4, stronger effect = lower value 1.01 | S. cerevisiae deletion strains, locus YPL106C, strain sse1, stronger effect = lower value 0.901 | S. cerevisiae deletion strains, locus YPL240C, strain hsp82, stronger effect = lower value 0.988 | S. cerevisiae deletion strains, locus YPL241C, strain CIN2, stronger effect = lower value 1 | S. cerevisiae deletion strains, locus YPL256C, strain CLN2, stronger effect = lower value 1 | S. cerevisiae deletion strains, locus YPR119W, strain clb2, stronger effect = lower value 0.995 | S. cerevisiae deletion strains, locus YPR141C, strain kar3, stronger effect = lower value 1 | S. cerevisiae deletion strains, locus YPR163C, strain tif3, stronger effect = lower value 0.989 | S. cerevisiae deletion strains, locus YPR167C, strain met16, stronger effect = lower value 1 | S. cerevisiae deletion strains, strain wtn01, stronger effect = lower value 1 | S. cerevisiae strains, strain wild type, stronger effect = lower value 1.01
